Source: PubChem BioAssay
GBA activity: Glucocerebrosidase | Lysosomal acid glucosylceramidase (Homo sapiens), P04062 | purified enzyme, resorufin glucoside fluorescence (screen aimed at inhibitors), 20 min | Potency, µM | hit rate 1.1% among 48,000 | AID 360, 2006; in the data active = potency below about 15 µM; inconclusive = mostly about 16 µM to 33 µM;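 note: the screen sought inhibitors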
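Compounds titrated against 0.2 nM normal enzyme, 30 uM resorufin beta-D-glucopyranoside substrate, citrate/phosphate buffer with taurocholate and tween-20, pH 5.9. Reaction ran 20 min at room temperature; fluorescence (Ex 548/Em 600) gave AC50.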
Ub-GFP proteasome: Ubiquitin-GFP Assay | Ubiquitin-GFP reporter cells, proteasome inhibition, GFP fluorescence; response scale: untreated = 0%, 10 µM MG-132 = 100% | Potency, µM (highest dose often 45.9 µM), without a hit: at the top dose activation (GFP accumulation), hits mostly activators | 67,000 tested, under 10 active; active = well fitted activation curve with a large enough effect, not every such curve was filed as active; inconclusive = small, poorly fitted or top-dose-only effect, or another doubt; inactive = no such curve, though single readings can be large or run the other way
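Reporter cells (U2OS, ubiquitin-G76V-GFP fusion) are plated overnight, then treated 4 hr at 37 °C with compound titrations from 46 uM down to 2.9 nM. Activity is scaled against untreated cells and 10 uM MG-132.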
USP2a inhib: qHTS Assay for Inhibitors of Ubiquitin-specific Protease USP2a | Ubiquitin carboxyl-terminal hydrolase 2 (Homo sapiens), O75604 | USP2a enzymatic assay, qHTS inhibition | Potency, µM (series often up to 38.3 µM), for the others: at the highest dose activity change, negative = inhibition, hits mostly inhibitors | hit rate 0.1% among 60,000 | AID 927, 2007; note: nearly all actives have a fitted effect of over 60% in size
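USP2 core (20 nM final) was preincubated with compound for 30 min at RT in 20 mM Tris-HCl pH 8.0, 2 mM CaCl2, 2 mM beta-mercaptoethanol; Ub-PLA2 (20 nM) plus NBD C6-HPC (20 uM) then added, fluorescence read after 2.5 h.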
HEK293 cAMP cs: qHTS Assay for Agonists of the Thyroid Stimulating Hormone Receptor: Activators of Intracellular cAMP Concentrations in Parental HEK 293. parental HEK293 CNG cAMP sensor, membrane potential fluorescence. Potency, µM (top dose mostly 57.1 µM), for the others: at the top dose activation, hits mostly activators. hit rate 2.5% among 73,000; note: % of control where 0% means no effect; nearly all actives have a fitted effect of over 55% in size
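Counterscreen for endogenous-receptor signalling: CNG-channel HEK 293 cells report cAMP rise by membrane depolarization. After 60 min dye equilibration with 100 uM RO 20-1724, compounds incubated 30 min before bottom-read fluorescence at 590 nm.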
TSHR ag: qHTS Assay for Agonists of the Thyroid Stimulating Hormone Receptor; HEK293-CNG-TSHR cells (CNG channel as cAMP sensor), membrane potential dye, cAMP; Potency, µM (titrated, usually from 57.1 µM), without a hit: at the top dose activation, most hits filed as activators; hit rate 0.48% among 73,000; AID 926, 2007; active = well fitted activation curve with a large enough effect in the main read-out, with a control signal flat, not every such curve was filed as active; inconclusive = small, poorly fitted or top-dose-only effect, or a change in a side signal; inactive = no such curve, though single readings can be large or run the other way; % of control where 0% means no effect;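 note: the control signal comes from parental cells without the receptor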
Target sequence (P16473 whole entry, looked up): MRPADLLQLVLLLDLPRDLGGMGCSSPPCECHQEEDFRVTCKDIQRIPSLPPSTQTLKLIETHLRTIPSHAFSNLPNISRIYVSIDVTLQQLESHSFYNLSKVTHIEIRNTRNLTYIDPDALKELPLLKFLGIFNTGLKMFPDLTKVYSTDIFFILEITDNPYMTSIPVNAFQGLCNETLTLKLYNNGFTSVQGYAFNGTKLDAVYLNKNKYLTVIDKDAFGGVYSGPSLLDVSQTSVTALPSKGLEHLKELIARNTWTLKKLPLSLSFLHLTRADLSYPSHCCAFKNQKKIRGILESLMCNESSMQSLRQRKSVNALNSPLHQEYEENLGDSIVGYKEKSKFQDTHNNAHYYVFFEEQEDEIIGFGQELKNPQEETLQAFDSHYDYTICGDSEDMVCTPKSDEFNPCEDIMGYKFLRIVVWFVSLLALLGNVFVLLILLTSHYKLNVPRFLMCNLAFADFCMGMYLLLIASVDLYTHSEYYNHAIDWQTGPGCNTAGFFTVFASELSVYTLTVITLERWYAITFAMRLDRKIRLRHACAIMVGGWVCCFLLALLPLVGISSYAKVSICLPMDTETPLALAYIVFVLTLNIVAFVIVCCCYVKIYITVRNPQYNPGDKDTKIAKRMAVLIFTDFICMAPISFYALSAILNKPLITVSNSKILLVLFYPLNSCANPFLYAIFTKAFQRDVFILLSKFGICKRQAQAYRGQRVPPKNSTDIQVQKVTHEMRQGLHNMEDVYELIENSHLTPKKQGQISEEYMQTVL
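cAMP rise detected as CNG-channel membrane depolarization by fluorescent dye (emission 590 nm), 30 min after compound, following 60 min dye loading containing 100 uM RO 20-1724 at room temperature. Cells: TSHR/CNG HEK 293, with parental CNG HEK 293 as control.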
PK Bst: Pyruvate Kinase. hit rate 1.2% among 51,000. Potency, µM. AID 361, 2006. purified pyruvate kinase, luminescence ATP production; ribose 5-phosphate activator present at AC10; in the data active = potency below about 11 µM; inconclusive = mostly about 12 µM to 25 µM;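 the screen sought inhibitors and activators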;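 note: scaled between full activation by ribose 5 phosphate and full inhibition by luteolin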
Active calls of the source: *; i = inactive; u = inconclusive; x = no result given; [ ] = another dose, or the depositor's remark. An excerpt weighted towards active compounds, which were near 4.1% of everything screened. Unless noted, calls come from the whole dose curve; as a rule, active = well fitted curve in the direction sought with a large enough effect; inconclusive = small, poorly fitted or top-dose-only effect, or another doubt; inactive = no such curve, though single readings can be large; an effect the other way counts as inactive or inconclusive. Potency is the fitted concentration of half-maximal effect.

SMILES | GBA activity | Ub-GFP proteasome | USP2a inhib | HEK293 cAMP cs | TSHR ag | PK Bst
CC(C)OC(=O)CN1CCN(S(=O)(=O)c2cc(Cl)ccc2Cl)CC1 | x | 1.0% | -1.0% | -1.1% | 2.8% | >57
COc1ccc2nc(C)cc(N3CC(C)OC(C)C3)c2c1 (centres undefined) | >76.9 | 3.6% | -6.2% | 15.8µM* | u | >57
CC1(C)S[C@@H]2[C@H](NC(=O)C3(N)CCCCC3)C(=O)N2[C@@H]1C(=O)O | x | -2.8%[9.17 µM] | x | 5.6%[11.4 µM] | -5.8%[11.4 µM] | x
Cc1ccc(Cc2c(C)nc3nc(SCC(=O)NCc4ccco4)nn3c2C)cc1 | >76.9 | 4.6% | 39.3% | 15.8µM* | u | >57
CC(=O)[C@@H]1CC[C@@H]2[C@@H]3CC=C4C[C@H](OS(=O)(=O)O)CC[C@@]4(C)[C@H]3CC[C@]21C | x | 3.2% | 19.9% | -3.3% | -5.5% | x
COc1ccc(-c2ccc(-c3nnc(Cc4ccc(OC)c(OC)c4)o3)cc2)cc1 | >76.9 | -0.2% | x | 28.3% | x | >57
COC(=O)[C@H]1C[C@@H]1[C@H](NC(=O)OCc1ccccc1)c1ccccc1 | x | x | x | 20.8% | x | x
Cc1cc(C)c2nc(-c3ccccn3)cc(C(=O)Nc3cc(C)on3)c2c1 | >76.9 | 10.5% | 48.0% | 15.8µM* | u | >57
COc1ccc(CCn2c(C)cc(C(=O)CSc3nnc(N)s3)c2C)cc1 | >76.9 | -2.3% | 31.5% | 25.1µM* | u | >57
CCOC(=O)CCN1CCN(C(=O)c2ccc(-n3c(=O)c(=O)[nH]c4ccccc43)cc2)CC1 | x | x | x | -3.7% | -1.5% | x
COC(=O)N1CCC2(CCN(C(=O)Nc3ccc(OC)cc3)CC2)CC1 | x | 4.1% | 2.3% | 15.8µM* | u | x
Cc1ccc2c(Cl)cc(Cl)c(OCc3c(C)noc3C)c2n1 | >76.9 | -1.7% | 0.7% | 15.8µM* | u | >57
Cc1cc(N)n2ncc(-c3ccccc3)c2n1 | x | -1.5% | -7.2% | -32.7% | u | 4.76*
COC(=O)c1sccc1NC(=O)c1ccc(Br)o1 | x | 0.0%[9.17 µM] | 6.7%[7.66 µM] | 3.98µM* | u | x
CS(=O)(=O)Nc1cccc(-c2ccc3ncnc(Nc4ccccc4)c3c2)c1 | x | -3.3% | 226.2% | u | u | x
C1CCC(Nc2nnnn2C2CCCCC2)CC1 | x | -5.4% | 5.1% | u | u | x
O=C(c1ccc(Cc2nc3ccccc3[nH]2)cc1)N1CCOCC1 | x | x | x | 29.9% | 0.3% | x
N#Cc1nc(-c2ccc(OCc3ccccc3)cc2)oc1NCc1cccnc1 | >76.9 | 1.7% | 7.0% | 8.5% | 25.0% | x
COc1ccc(-n2c(SCc3nnc(-c4ccccc4)o3)nnc2-c2ccccc2)cc1 | >76.9 | -4.3% | 45.7% | 20µM* | u | >57
O=C(O)C[C@H](Cc1ccccc1)C(=O)O | x | 6.9%[9.17 µM] | x | 2.1%[11.4 µM] | -1.2%[11.4 µM] | x
CCOC(=O)c1cnn(-c2cc(C)c3ccccc3n2)c1N | 12.2* | 1.9% | 0.9% | u | u | x
C[C@@H](C(=O)NCC1CC1)[C@H]1C[C@]1(C)[C@H](NC(=O)OCc1ccccc1)c1ccccc1 | x | x | x | 10µM* | u | x
CCOc1ccc2[nH]c(=O)c(CN(Cc3cccs3)Cc3nnnn3C(C)(C)CC)cc2c1 | 15.3* | -4.3% | 9.6% | 20µM* | u | >57
N=c1cc(C2(O)CCCCC2)n2c(nc3ccccc32)s1 | >76.9 | 3.1% | 13.0% | 4.8% | 11.7% | 1.11*
Cc1cc(C(=O)N[C@H](c2ccccc2)[C@@]2(C)C[C@@H]2[C@@H](C)C(=O)Nc2ccc3ccccc3c2)no1 | x | x | x | 1.58µM* | u | x
SMILES | GBA activity | Ub-GFP proteasome | USP2a inhib | HEK293 cAMP cs | TSHR ag | PK Bst
O=C(OCc1nnc(-c2ccccc2)o1)c1ccc2c(c1)OCO2 | >76.9 | -5.1% | -3.7% | 39.8µM* | u | >57
CN(C)c1oc(-c2ccc(OCc3ccccc3)cc2)nc1C#N | i | 4.6% | -9.7% | 11.1% | 3.9% | 2.77*
N#Cc1nc(-c2ccc(OCc3ccc(Cl)cc3)cc2)oc1NCc1cccnc1 | >76.9 | -0.9% | 0.1% | 7.2% | 0.9% | 2.66*
CC(C)c1[nH]nc2c1C(Cc1ccccc1)C(C#N)=C(N)O2 (centres undefined) | >76.9 | 2.3% | x | 24.1% | 0.0% | >57
Cc1cc(NC(=O)c2ccc(NC(=O)c3cccs3)cc2)no1 | 2.39* | 9.9% | 17.1% | 0.3% | -2.3% | >57
COCCn1c(=O)c(-c2ccc(OC)cc2)nc2cnc(Oc3ccc(OC)cc3)nc21 | x | -0.9% | 43.6% | u | u | x
CO[C@H]1COC(=O)CCC[C@@H](C)[C@H](OC)COC(=O)[C@H]2CCCN2C(=O)C/C=C\[C@@H]1C | x | x | x | 4.4%[11.4 µM] | -9.3%[11.4 µM] | x
O=C(Nc1cccc(Br)c1)c1cc2ccccc2o1 | x | 18.8% | 2.7% | 25.1µM* | u | x
Cc1ccc(Cn2nnc3c(=O)[nH]c(C4CCN(S(=O)(=O)c5cc(C)ccc5C)CC4)nc32)cc1 | u | 0.0% | 72.4% | -2.2% | 2.4%[11.4 µM] | >57
COc1ccc(-n2c(=O)c(-c3cn(C)c4ccccc34)nc3cncnc32)cc1 | x | 0.0% | 11.5% | 9.9% | 15.4% | x
CC1CCC(C(C)C)C(OC(=O)CSc2n[nH]c(=O)[nH]c2=O)C1 (centres undefined) | x | x | u | 17.6% | 20µM* | i
Cc1cccc2cc(CN(Cc3nnnn3Cc3ccco3)C3CCCC3)c3nnnn3c12 | 9.84* | -0.2% | 10.9% | 10µM* | u | >57
CC(C)c1ccc(/C=C2\C=C(c3ccc4ccccc4c3)OC2=O)cc1 | x | -7.4%[9.17 µM] | x | 10.7%[11.4 µM] | 6.5%[11.4 µM] | x
COC(=O)c1ccc(C)c(NC(=O)C2COc3ccccc3O2)c1 (centres undefined) | >76.9 | -0.4% | 0.9% | 20.1% | 26.2% | >57
c1ccc(-c2nnn(CCN3CCCCC3)n2)cc1 | x | 4.2%[9.17 µM] | x | 9.0%[11.4 µM] | 1.4%[11.4 µM] | x
O=C(NC1CCCCC1)c1sc(=S)n2c1[nH]c(=O)c1ccccc12 | >76.9 | -10.0% | -7.5% | u | u | x
CO[C@H]1COC(=O)[C@H](C)COC(=O)[C@H](C)NC(=O)C/C=C\[C@H]1C | x | x | x | 18.4%[11.4 µM] | -2.8%[11.4 µM] | x
COc1ccc(CN(CCN(C)C)Cc2ccccc2)c(OC)c1 | x | 1.1% | 0.5% | 12.6µM* | u | >57
c1ccc2c(c1)CCN(c1nc3cc4c(cc3s1)OCO4)C2 | >76.9 | -0.9% | 19.4% | -14.1% | -26.7% | 2.83*
CCOc1ccc(-c2nc(-c3ccccc3C)no2)cc1 | x | -1.9% | -10.0% | 17.5% | 9.5% | 7.99*
Cc1nnc(SCc2nnc(-c3ccc(Cl)cc3)o2)n1-c1ccccc1 | >76.9 | -6.1% | 49.8% | 6.9% | -1.8%[11.4 µM] | 7.53*
CN(C)C(=O)c1ccc(-c2cc(N(C)Cc3ccco3)ncn2)cc1 | x | -2.0% | 12.3% | 15.4% | 14.7% | x
Cn1c(CNc2nc3ccccc3n2C)nc2ccccc21 | x | -6.2% | -13.4% | 5.5% | 10.3% | x
